Only some compounds are listed: those with a hit (about 3.5% of all), similar ones and a draw of the others.
MITF primary = human MITF inhibition, primary screen | O75030 | AlphaScreen MITF homodimerization, bead proximity signal | inhibition, % at 2.6 µM | hit rate 0.91% among 650,000 | AID 1259374; in the data active = inhibition above about 50%;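 note: 0% = vehicle wells with protein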
FBW7 activator = human FBW7 E3 ligase activation, primary screen. Q969H0. AlphaScreen FBW7–phospho-cyclin E peptide binding, activator screen. normalized activity (activation), % at 26.1 µM. hit rate 0.13% among 650,000. AID 1259310; in the data active = normalized activity above about 1.9%;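 note: purified mutant Fbw7 with reduced substrate affinity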
GPR151 ag = human GPR151 activation. Q8TDV0. PathHunter beta-arrestin GPR151 cells, luminescence. activation, % at 11.2 µM. hit rate 1% among 650,000; in the data active = activation above about 4.9%;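 note: 0% = median of compound wells and 100% = cells with positive control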
Target sequence (Q8TDV0 whole entry, looked up): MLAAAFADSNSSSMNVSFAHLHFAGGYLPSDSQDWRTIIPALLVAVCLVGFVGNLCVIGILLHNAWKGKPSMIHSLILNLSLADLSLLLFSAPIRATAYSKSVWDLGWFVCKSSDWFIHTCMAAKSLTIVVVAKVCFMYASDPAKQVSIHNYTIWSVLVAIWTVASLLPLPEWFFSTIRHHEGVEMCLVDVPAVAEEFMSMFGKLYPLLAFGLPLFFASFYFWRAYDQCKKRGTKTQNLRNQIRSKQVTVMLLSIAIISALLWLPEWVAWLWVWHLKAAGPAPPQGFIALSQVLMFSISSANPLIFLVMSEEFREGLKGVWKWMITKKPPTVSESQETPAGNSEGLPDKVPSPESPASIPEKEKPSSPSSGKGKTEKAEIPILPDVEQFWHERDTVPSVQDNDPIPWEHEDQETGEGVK
TEAD-YAP inh = TEAD-YAP interaction inhibition. HEK-TIYL cells, TEAD-Gal4/YAP UAS-luciferase luminescence. inhibition, % at 9.12 µM. hit rate 1.4% among 640,000; in the data active = inhibition above about 32%;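 note: 0% = median of test compound wells and 100% = reference inhibitor wells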
MITF inh conf = human MITF inhibition, confirmation. AlphaScreen MITF homodimerization, biotin/His-MITF beads. inhibition, % at 2.6 µM. shares compounds with MITF primary. hit rate 16% among 4,700;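 active = inhibition above a cutoff derived from the DMSO control wells, cut at about 28% in these data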;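 note: 0% = MITF dimer wells with DMSO only; inhibitors lower the bead chemiluminescence by keeping MITF from dimerizing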
AlphaScreen DR = optically interferes with AlphaScreen signal in dose response; shares compounds with MITF primary; AlphaScreen optical interference counterscreen, cell-free; IC50, µM; hit rate 6% among 480; AID 1259373; call rule not given here
AlphaScreen intf2 = optically interferes with AlphaScreen signal; shares compounds with MITF primary; hit rate 7.6% among 4,700; LysRS AlphaScreen counterscreen, signal interference, triplicate; inhibition, % at 2.6 µM;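 active = inhibition above a cutoff derived from the DMSO control wells, cut at about 30% in these data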
The depositor's hits bear a star; . = no result shown.

SMILES	MITF primary	FBW7 activator	GPR151 ag	TEAD-YAP inh	MITF inh conf	AlphaScreen intf2	others
CCN1CCN(CCCOc2ccccc2[N+](=O)[O-])CC1	74*	0	0	2	9	12
c1ccc(CC2CCN(c3ncnc4c3cnn4-c3ccccc3)CC2)cc1	-6	0	0	-2	.	.
COc1ccc2ccccc2c1CN1CCN(C(=O)c2ccncc2)CC1	65*	0	-1	-11	-5	-4
O=C1N[C@@H](Cc2ccccc2)C(=O)N2CCN(C(=O)NC3CCCCC3)C[C@H]12	76*	0	1	13	69*	-3	AlphaScreen DR=>6.5
Nc1cccc2c1C(=O)N(c1ccccc1)C2=O	52*	0	0	-6	0	10
c1ccc(C2CCC(N3CCN(Cc4ccccn4)CC3)CC2)cc1 (centres undefined)	68*	0	-2	-1	9	12
O=C(O)c1cc(S(=O)(=O)Nc2ccc(-n3cnnn3)cc2)ccc1O	53*	0	0	-1	41*	14	AlphaScreen DR=>7.2
CCN1CCN(CCCCOc2ccc(C#N)cc2)CC1	66*	0	-1	5	4	13
CCOC(=O)c1cnc2cc(Cl)c(OC)cc2c1N1CCN(c2cccc(Cl)c2)CC1	-9	0	1	-12	.	.
O=C(Cc1cccs1)NCCCN1CCOCC1	102*	0	0	-4	16	14
COc1ccc(C2CC(=O)C3=C(C2)NC(C)=C(C(=O)OC2CCCC2)C3c2cccc(Cl)c2)cc1OC (centres undefined)	-8	0	2	30	.	.
CCOc1ccc(-c2cn3c(CC(=O)N4CCN(c5ccccc5)CC4)csc3n2)cc1	55*	0	1	0	4	6
CN1CCN(C(=O)c2ccc(-c3nc4ccc(C(=O)NCc5ccccc5)cc4s3)cc2)CC1	-1	0	1	1	.	.
Cc1ccc(Cn2nnc3c(SCc4ccccn4)ncnc32)cc1	8	0	0	-10	.	.
CCOC(=O)C1=CN(Cc2ccc(F)cc2)C=C(C(=O)OCC)C1c1cc(OC)c(O)c(OC)c1	5	0	1	7	.	.
COc1ccc(C2(C(F)(F)F)NC(=O)C(C#N)=C3C=CC=CN32)cc1 (centres undefined)	-6	0	1	6	.	.
C#CCNc1c(C)c(C)nc2ncnn12	68*	0	0	6	8	16
COc1ccc(/C=C(/NC(=O)c2ccccc2)C(=O)N2CCCCCC2)cc1OC	0	0	0	-4	.	.
COc1cc2cc3c(N)c(C(=O)Nc4sc(C)c(C)c4C#N)sc3nc2cc1OC	62*	0	1	-1	70*	22	AlphaScreen DR=>6.5
CCOc1ccc(/C(O)=C2\C(=O)C(=O)N(Cc3cccnc3)C2c2ccc(OC)c(OC)c2)c(C)c1 (centres undefined)	31	0	0	1	.	.
O=C(COC(=O)/C=C/c1ccc(Br)o1)NC12CC3CC(CC(C3)C1)C2	-4	0	0	5	.	.
COc1cccc(CN2CCN(C3CCCCC3OC)CC2)c1OC (centres undefined)	74*	0	0	4	7	11
COc1ccc(OC)c(CN2CCN(C(=O)C(c3ccccc3)c3ccccc3)CC2)c1	52*	0	-1	-3	-25	12
COc1ccc(O)c(CN2CCC3(CC2)CC3C(=O)N2CCN(Cc3ccccc3)CC2)c1 (centres undefined)	6	0	-1	4	.	.
COc1ccc2c(c1)OC/C(=C\c1cccs1)C2=O	10	0	-1	-45	.	.
SMILES	MITF primary	FBW7 activator	GPR151 ag	TEAD-YAP inh	MITF inh conf	AlphaScreen intf2	others
O=C(CN1C(=O)[C@H]2CCCN2C(=O)c2ccccc21)NC12CC3CC(CC(C3)C1)C2	-4	0	1	17	.	.
CC(C)N(CCNC(=O)c1ccc2nc(N3CCC(N4CCOCC4)CC3)sc2c1)C(C)C	-4	0	1	-4	.	.
c1ccc(CN2CCN(C3CCCCC3)CC2)nc1	60*	1	-2	5	12	10
Cc1ccsc1C(=O)Nc1ccc(F)c(F)c1F	2	0	-5	-33	.	.
O=C(CCC(=O)N1CCOCCN(C(=O)CCC(=O)OCc2ccccc2)CCOCC1)OCc1ccccc1	1	0	-2	3	.	.
O=S(=O)(c1ccc2ccccc2c1)N1CCN(Cc2ccccc2Cl)CC1	58*	0	0	-8	-36	11
O=[N+]([O-])c1ccccc1CN1CCC(N2CCCC2)CC1	57*	0	0	-10	10	2
CC(C)(c1ccccc1)c1ccc(OCC(O)CN2CCCCC2)cc1 (centres undefined)	3	0	0	-3	.	.
O=C(c1cc(-c2ccccc2)on1)N1CCCCCC1	23	1	-1	-67	.	.

Source: PubChem (The Scripps Research Institute Molecular Screening Center)
